Measured values from PubChem BioAssay (NCATS).
Results filed as inconclusive are left out. Where a call stands in place of a potency, no number is given. Activity calls are given as the source filed them. Calls come from the whole dose curve; as a rule, active = well fitted inhibition curve with a large enough effect; inconclusive = small, poorly fitted or top-dose-only effect; inactive = flat fitted curve, though single readings scatter.

Each molecule was assayed against Calcium and integrin-binding protein 1 (Homo sapiens) (UniProt Q99828) (assay: Primary qHTS for Identification of Calcium Integrin Binding Protein 1 (CIB1) Competitor (AID 1508620;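 note: GST tagged CIB1 binding a fluorescein labelled alphaIIb integrin peptide tracer; top concentration of the series differs between compounds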)). Conditions: CIB1-GST / FITC-alphaIIb peptide fluorescence polarization; series mostly up to 114 µM.
Sequence of Calcium and integrin-binding protein 1 (Homo sapiens) (Q99828 whole entry, looked up): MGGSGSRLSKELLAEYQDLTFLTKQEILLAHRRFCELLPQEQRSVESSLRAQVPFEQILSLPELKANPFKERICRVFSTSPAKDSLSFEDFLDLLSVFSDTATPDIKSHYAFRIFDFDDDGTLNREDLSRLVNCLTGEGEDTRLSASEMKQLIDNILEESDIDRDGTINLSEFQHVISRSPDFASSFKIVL
Outline: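 CIB1-GST (1 uM final) and compound incubated 15 min at room temperature before adding FITC-alphaIIb peptide tracer (100 nM final). Competition for binding read by fluorescence polarization (ex 480, em 540) after another 15 min at room temperature.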

SMILES	Potency
NC(=O)C1CCN(c2nc(-c3ccccc3)cs2)CC1	inactive
Cc1cccc(CNc2ccnc(-c3cccc(C(F)(F)F)c3)n2)c1	inactive
O=C(/C=C/c1c(F)c(F)c(F)c(F)c1F)Nc1cccc([S+](=O)([O-])Nc2ccccc2F)c1	inactive
Cc1cc2c(s1)c1cnn(Cc3ccc(C(F)(F)F)cc3)c(=O)c1n2C	inactive
